# From PubChem BioAssay (EPA / NIEHS)
# Activity calls are given as the source filed them. The calls were made as follows: active = hit-call score of the fitted dose curve at least 0.9, where 1 is the maximum; inactive = score below 0.9.
# Test: CCTE_Shafer_MEA_acute_per_network_burst_spike_number_std: CCTE's Neural Acute Assay for Standard Deviation of Number of Spikes in a Network Burst, Shafer Lab (AID 2284020);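 also: fitted for decrease in spike-number SD versus DMSO so actives lower it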
# Protocol: CCTE_Shafer_MEA_acute assay is conducted using Axion Biosystems 48 well microelectrode array (MEA) plates and Maestro recording system. Each well of the MEA plate contains a grid of 16 microelectrodes embedded in the culture surface. Electrically active cells, such as neurons, can be cultured over the electrodes, and electrical activity in these cells can be recorded extracellularly. The spontaneous firing of neurons is captured from each electrode on a microsecond timescale providing both temporally and spatially precise data. […] The CCTE_Shafer_MEA_acute assay uses primary cultures of rat cortical neurons. As these cultures mature over time, neural networks develop functional activity and form cohesive networks in which electrical activity can be highly coordinated. Baseline 40-minute recordings are made on days post-plating 13 or 15, followed by a secondary 40-minute recording after chemical exposure.CCTE_Shafer_MEA_acute_per_network_burst_spike_number_std is a component of the CCTE_Shafer_MEA_acute assay. It measures the standard deviation of the number of spikes (action potential firings) in a network burst (temporally-clustered group of spikes across multiple electrodes) during a recording in a microelectrode array (MEA) using Axion Biosystems Maestro 768 channel amplifier with the AxIS adaptive spike detector. The recordings before and after chemical treatment are used to calculate a percent change in the standard deviation of the number of spikes in network bursts in each well.Data from the assay component CCTE_Shafer_MEA_acute_burst_spike_number_std was analyzed into 1 assay endpoint. This assay endpoint, CCTE_Shafer_MEA_acute_burst_spike_number_std, was analyzed in the negative analysis fitting direction relative to DMSO as the negative control and baseline of activity. Using a type of functional reporter, gain or loss-of-signal activity can be used to understand electrical activity.
# Spontaneous activity in the cortical cultures was recorded using an Axion Biosystems Maestro 768 channel amplifier and Axion Integrated Studios (AxIS) v1.8 (or later) software. The amplifier recorded from all channels simultaneously (gain = 1200 x; sampling rate = 12.5 kHz/channel): raw signals were filtered with a Butterworth band-pass filter (300-5000 Hz), which filters out slower local field potentials leaving only fast potentials, i.e., "spikes", arising from extracellular currents associated with action potentials (Pine 2006; Wheeler and Nam 2011). On-line spike detection of filtered signals was conducted with the AxIS adaptive spike detector, using a threshold of 8x the root mean squared (rms) noise on each channel. Any electrodes with rms noise levels greater than 5 uV were grounded (e.g., no data were recorded). Once grounded, an electrode was grounded for the duration of the experiment. All recordings were conducted at 37 C. Wells were deemed usable if on the day of the exposure >/= 10 electrodes were active (defined as >/= 5 spikes/min). On DIV 13 or 15, a minimum of three wells from one cortical culture preparation were treated with each compound (0.03-40 uM). Prior to recording baseline activity, each mwMEA plate was placed in the Maestro at 37 C and allowed to sit for 20 min while firing rates stabilized. Baseline activity (40 min) was recorded before the addition of each compound. An additional 40 min of spontaneous activity was recorded in the presence of each compound. Changes in network parameters relative to baseline were assessed following compound treatment.
Structure (SMILES),outcome,AC50
CC(C)(C)c1ccccc1O,inactive,
CCCCOC(=O)COC(=O)c1ccccc1C(=O)OCCCC,inactive,
Clc1cccc(Cl)c1Cl,inactive,
CC(C)[C@@H](Nc1ccc(C(F)(F)F)cc1Cl)C(=O)OC(C#N)c1cccc(Oc2ccccc2)c1 (stereo not given in full),,289 nM (active)
Cc1ccccc1OP(=O)(Oc1ccccc1C)Oc1ccccc1C,inactive,
Cc1cc(C(F)(C(F)(F)F)C(F)(F)F)ccc1NC(=O)c1cccc(I)c1C(=O)NC(C)(C)CS(C)(=O)=O,inactive,
CCCCCCCCCCCCc1cccc(S(=O)(=O)O)c1,inactive,
Oc1cc(Cl)c(Cl)cc1Cl,inactive,
Oc1ccc(Cc2ccc(O)cc2)cc1,inactive,
OCCCCO,inactive,
CN(C)C(=S)S,inactive,
CS(=O)(=O)c1ccc(C(=O)C2C(=O)CCCC2=O)c(Cl)c1COCC(F)(F)F,inactive,
N#Cc1cccnc1,inactive,
O=C(Cc1ccccc1)OCCc1ccccc1,inactive,
CC1(C)[C@H](C(=O)O[C@H](C#N)c2cccc(Oc3ccccc3)c2)[C@@H]1/C=C(\Cl)C(F)(F)F,,427 nM (active)
